Test results published in PubChem BioAssay AID1159580 (chemical genetic matrix, 2015).
In all, about 5,500 compounds went through this assay and about 2,000 (36%) were called active. Roughly 18% stayed inconclusive and do not appear here. Rule as the data show it: active = normalized growth mostly below about 0.91 (no sharp cut-off); inconclusive = no clear call, values can overlap the other calls; inactive = mostly above about 0.92. This is one part of the list.

Assay: chemical genetic growth profiling, strain panel (AID 1159580);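 also: tested at 20 µM; growth read once vehicle control cultures reached saturation at 30 °C; 1 = growth at the plate median or of vehicle wells; lower values mean less growth of the strain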
Details: S. cerevisiae deletion strains, growth OD
[1] = locus YCL061C, strain MRC1, hits give low values
[2] = locus YHR030C, strain SLT2, hits give low values

Measured: normalized growth

NC1=C(c2ccccc2)C(=O)NC1=O
inactive: locus YAL013W, strain DEP1, hits give low values 1.01 | locus YBR229C, strain ROT2, hits give low values 1.05 | [1] 1.03 | locus YDL101C, strain DUN1, hits give low values 0.993 | locus YDR150W, strain NUM1, hits give low values 0.991 | locus YEL061C, strain CIN8, hits give low values 0.999 | locus YGR078C, strain PAC10, hits give low values 0.998 | locus YGR229C, strain SMI1, hits give low values 1.01 | [2] 1.02 | locus YHR087W, strain rtc3, hits give low values 0.988 | locus YJR043C, strain POL32, hits give low values 1.01 | locus YJR075W, strain HOC1, hits give low values 0.95 | locus YLR039C, strain RIC1, hits give low values 1.02 | locus YLR058C, strain SHM2 (second series), hits give low values 1.02 | locus YLR085C, strain ARP6, hits give low values 0.946 | locus YLR262C, strain YPT6, hits give low values 1.01 | locus YML094W, strain GIM5, hits give low values 0.993 | locus YMR219W, strain ESC1, hits give low values 0.984 | locus YMR263W, strain SAP30, hits give low values 1.01 | locus YNL128W, strain TEP1, hits give low values 1.03 | locus YNL153C, strain GIM3, hits give low values 1 | locus YNL298W, strain CLA4 (second series), hits give low values 0.996 | locus YNL322C, strain KRE1, hits give low values 1 | locus YNR030W, strain Alg12, hits give low values 0.989 | locus YPL055C, strain LGE1, hits give low values 0.994 | locus YPL241C, strain CIN2, hits give low values 1.01 | locus YPR135W, strain CTF4, hits give low values 0.974

CCCCCCCCCCCCCCCCOP(=O)([O-])OCC[N+](C)(C)C
inactive: [2] 0.971 | locus YHR079C, strain IRE1, hits give low values 0.967 | locus YJL095W, strain BCK1, hits give low values 0.985 | locus YJR066W, strain TOR1, hits give low values 0.915 | locus YLR113W, strain HOG1, hits give low values 1.07 | locus YNL183C, strain NPR1, hits give low values 0.912 | locus YOR231W, strain MKK1, hits give low values 0.953 | locus YPL256C, strain CLN2, hits give low values 1.01
active: locus YAL021C, strain ccr4, hits give low values 0.0619 | locus YAL026C, strain drs2, hits give low values 0.0625 | locus YAL030W, strain snc1, hits give low values 0.0575 | locus YBL061C, strain skt5, hits give low values 0.0614 | locus YBR009C, strain hhf1, hits give low values 0.0673 | locus YBR023C, strain chs3, hits give low values 0.0636 | locus YBR171W, strain sec66, hits give low values 0.0767 | locus YBR231C, strain swc5, hits give low values 0.0637 | locus YBR279W, strain paf1, hits give low values 0.0644 | locus YCL011C, strain gbp2, hits give low values 0.0569 | locus YCL016C, strain dcc1, hits give low values 0.0649 | [1] 0.0638 | locus YCL069W, strain vba3, hits give low values 0.0585 | locus YCR088W, strain abp1, hits give low values 0.0589 | locus YDL005C, strain med2, hits give low values 0.0739 | locus YDL040C, strain nat1, hits give low values 0.062 | locus YDR001C, strain nth1, hits give low values 0.0559 | locus YDR069C, strain doa4, hits give low values 0.0612 | locus YDR137W, strain rgp1, hits give low values 0.105 | locus YDR159W, strain sac3, hits give low values 0.0874 | locus YDR195W, strain ref2 0.133 | locus YDR297W, strain sur2, hits give low values 0.0626 | locus YDR334W, strain swr1, hits give low values 0.0607 | locus YDR335W, strain msn5, hits give low values 0.0579 | locus YDR392W, strain spt3, hits give low values 0.0822 | locus YEL003W, strain gim4, hits give low values 0.0548 | locus YEL037C, strain rad23, hits give low values 0.0549 | locus YEL061C, strain CIN8 (second series), hits give low values 0.0587 | locus YER015W, strain faa2, hits give low values 0.0638 | locus YER016W, strain bim1, hits give low values 0.0622 | locus YER111C, strain swi4, hits give low values 0.0695 | locus YER155C, strain BEM2 (second series), hits give low values 0.0842 | locus YFR010W, strain ubp6, hits give low values 0.0648 | locus YGL167C, strain pmr1, hits give low values 0.0766 | locus YGL173C, strain kem1, hits give low values 0.082 | locus YGL227W, strain vid30, hits give low values 0.0637 | locus YGL240W, strain doc1, hits give low values 0.0747 | locus YGL253W, strain hxk2, hits give low values 0.0509 | locus YHR013C, strain ard1, hits give low values 0.14 | locus YHR027C, strain rpn1, hits give low values 0.0701 | locus YHR142W, strain chs7, hits give low values 0.0698 | locus YJL092W, strain hpr5, hits give low values 0.0564 | locus YJL095W, strain BCK1 (second series), hits give low values 0.0584 | locus YJL115W, strain asf1, hits give low values 0.0702 | locus YJL129C, strain trk1, hits give low values 0.0808 | locus YJL154C, strain vps35, hits give low values 0.0578 | locus YJL164C, strain tpk1, hits give low values 0.0591 | locus YJL166W, strain qcr8, hits give low values 0.061 | locus YKL160W, strain elf1, hits give low values 0.0625 | locus YKR026C, strain gcn3, hits give low values 0.0625 | locus YKR091W, strain srl3, hits give low values 0.072 | locus YLL001W, strain dnm1, hits give low values 0.0583 | locus YLL026W, hits give low values 0.0591 | locus YLL041C, strain sdh2, hits give low values 0.058 | locus YLR027C, strain aat2, hits give low values 0.0551 | locus YLR221C, strain rsa3, hits give low values 0.0588 | locus YLR258W, strain gsy2, hits give low values 0.0598 | locus YLR262C, strain YPT6 (second series), hits give low values 0.0755 | locus YLR320W, strain mms22, hits give low values 0.0754 | locus YLR342W, strain FKS1, hits give low values 0.0648 | locus YLR357W, strain rsc2, hits give low values 0.121 | locus YLR370C, strain arc18, hits give low values 0.062 | locus YLR384C, strain iki3, hits give low values 0.0585 | locus YML120C, strain ndi1, hits give low values 0.0597 | locus YMR058W, strain fet3, hits give low values 0.0574 | locus YMR125W, strain sto1, hits give low values 0.075 | locus YMR129W, hits give low values 0.0586 | locus YMR205C, strain PFK2, hits give low values 0.0871 | locus YMR231W, strain pep5, hits give low values 0.173 | locus YNL071W, strain lat1, hits give low values 0.0608 | locus YNL209W, strain ssb2, hits give low values 0.0625 | locus YNL248C, strain rpa49, hits give low values 0.0698 | locus YNL322C, strain KRE1 (second series), hits give low values 0.0641 | locus YNR049C, strain mso1, hits give low values 0.0585 | locus YOR001W, strain rrp6, hits give low values 0.0712 | locus YOR070C, strain gyp1, hits give low values 0.0615 | locus YOR080W, strain dia2, hits give low values 0.0657 | locus YOR083W, strain WHI5, hits give low values 0.0753 | locus YOR106W, strain vam3, hits give low values 0.0675 | locus YOR265W, strain rbl2, hits give low values 0.0614 | locus YOR270C, strain vph1, hits give low values 0.093 | locus YOR290C, strain snf2, hits give low values 0.069 | locus YPL051W, strain arl3, hits give low values 0.0646 | locus YPL078C, strain atp4, hits give low values 0.0596 | locus YPL106C, strain sse1, hits give low values 0.0983 | locus YPL240C, strain hsp82, hits give low values 0.0574
